Screening data from PubChem.
The full list was thinned out, with hits kept by preference.
Artemis endo inh: inhibitors of human Artemis endonuclease activity. Q96SD1. recombinant Artemis, quenched FAM hairpin cleavage fluorescence. inhibition, % at 10 µM. hit rate 0.78% among 30,000. AID 686954;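 active = at 10 µM dose, at least 30% inhibition, measured as corrected fluorescence normalized to stimulator and neutral control wells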
Target sequence (Q96SD1 whole entry, looked up): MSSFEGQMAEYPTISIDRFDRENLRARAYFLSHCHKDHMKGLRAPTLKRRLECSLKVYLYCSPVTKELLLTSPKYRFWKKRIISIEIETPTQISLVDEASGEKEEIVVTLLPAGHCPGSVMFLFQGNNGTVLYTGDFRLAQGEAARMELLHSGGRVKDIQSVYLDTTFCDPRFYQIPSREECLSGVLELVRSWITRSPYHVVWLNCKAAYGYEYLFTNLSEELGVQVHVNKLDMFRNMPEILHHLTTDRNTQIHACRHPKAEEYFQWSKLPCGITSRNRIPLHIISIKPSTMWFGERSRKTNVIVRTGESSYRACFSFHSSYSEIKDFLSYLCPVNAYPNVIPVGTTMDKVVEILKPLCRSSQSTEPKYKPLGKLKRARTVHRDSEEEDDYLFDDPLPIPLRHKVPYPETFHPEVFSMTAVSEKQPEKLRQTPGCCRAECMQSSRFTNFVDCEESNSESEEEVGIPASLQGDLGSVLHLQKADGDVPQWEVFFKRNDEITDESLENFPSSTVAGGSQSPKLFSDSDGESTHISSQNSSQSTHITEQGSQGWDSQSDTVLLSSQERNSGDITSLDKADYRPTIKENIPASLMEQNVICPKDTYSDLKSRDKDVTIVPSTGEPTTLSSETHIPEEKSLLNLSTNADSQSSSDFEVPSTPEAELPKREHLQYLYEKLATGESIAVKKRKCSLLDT
* hit, by the source's call.

SMILES	Artemis endo inh
N#C/C(=C\c1cccc(Cl)c1)c1n[nH]c(Cn2cncn2)n1	7.7
CCOc1cccc(C(=O)NC(=S)Nc2ccc(N3CCCC3)cc2)c1	42.9*
O=C(NNC(=O)c1ccc([N+](=O)[O-])o1)c1ccccc1	0.2
CCSC1=N/C(=C\c2ccc3c(c2)OCO3)C(=O)S1	5.4
Cc1ccc(-c2cc(C(F)F)n3ncc(C(=O)Nc4ccc(S(=O)(=O)Nc5ccccc5C)cc4)c3n2)cc1	10.3
Nc1ccc2nc(-c3ccccn3)[nH]c2c1	45.3*
O=c1cc(-c2ccccc2)nc2nc(CCc3ccccc3)[nH]n12	0.0
CCOc1ncccc1C(=O)OCC(=O)NCCc1ccc(OC)cc1	-7.3
N#Cc1c(C(F)(F)F)cc(-c2ccccc2)nc1SCC(=O)Nc1sc2c(c1C#N)CCC2	-3.1
CCOC(=O)N1CCN(c2cc(NCCC(=O)O)c3c4c(onc24)-c2ccccc2C3=O)CC1	33.0*
COC(=O)c1ccccc1NC(=O)CSc1nnc(-c2ccc(OC)cc2)n1C	9.8
COc1ccc(C2CC(c3ccc(Cl)cc3)Nc3nc(NC(=O)c4ccco4)nn32)cc1 (stereo not drawn)	54.5*
CCOC(=O)c1c(C)nc2sc3c(c2c1-c1ccc(OC)cc1)NC(c1ccc(OC)cc1)NC3=O (stereo not drawn)	5.2
N=c1c(C(=O)NCc2ccco2)cc2c(=O)n3ccccc3nc2n1Cc1ccccc1	22.8
CCOC(=O)Cc1csc(NS(=O)(=O)c2ccc(F)cc2)n1	0.7
O=C(Nc1cccnc1Cl)C1c2ccccc2Oc2ccccc21	0.6
CCN1CCN(C(=O)CN2C(=O)c3cccc4cccc2c34)CC1	-10.1
Cc1cc(NS(=O)(=O)c2ccc(NC(NC(=O)C(C(F)(F)F)C(F)(F)F)(C(F)(F)F)C(F)(F)F)cc2)no1	-3.1
Cc1ccc(C(=O)N2CCN(c3ccc([N+](=O)[O-])c(NCc4ccco4)c3)CC2)cc1	30.8*
CNC(=S)N(Cc1ccc(OC)cc1)C1CC(=O)N(c2ccc(Cl)cc2)C1=O (stereo not drawn)	-2.2
Cc1onc(-c2ccccc2)c1C(N)=O	3.1
CCOc1cccc(N2C(=O)CC(NCc3ccc(S(N)(=O)=O)cc3)C2=O)c1 (stereo not drawn)	-13.0
CC(C)Cn1cnc2c(c(-c3ccccc3)c(-c3ccccc3)n2Cc2ccco2)c1=N	22.9
Cc1cc(=O)[nH]c(/N=C(\N)Nc2cccc3ccccc23)n1	-2.5
COc1ccccc1-c1nc(C#N)c(NCc2ccc(F)cc2)o1	15.4
SMILES	Artemis endo inh
O=C(NC(Cc1ccccc1)C(=O)OCC(=O)N1CCc2ccccc21)c1ccco1 (stereo not drawn)	6.6
CCCC(=O)Nc1ccc(N2CCOCC2)cc1	-12.5
CC(=O)N(/N=C1\Sc2ccccc2C1=O)c1ccccc1	31.3*
O=c1cc(-c2ccccc2)nc2nc(-c3ccccc3)[nH]n12	5.1
CCCCCCCCCCNC(=O)C(=O)Nc1ccccn1	5.5
COc1ccccc1C(=O)Nc1ccc(N2CCCCC2)cc1	1.8
CCOC(=O)N1CCN(c2ccc(C(=O)c3ccccc3)cc2F)CC1	-0.1
Cc1cccc(C(=O)N2CCN(c3ccc([N+](=O)[O-])c(NCc4ccco4)c3)CC2)c1	27.6
O=C(Nc1nccs1)c1cccc(NC(=O)c2ccco2)c1	0.5
CCNc1ccc(Br)cc(C(=O)/C=C/c2ccc3c(c2)OCO3)c1=O	34.3*
Cc1cccc(/C=C2/S/C(=N/N=C3\CC4CCC3(C)C4(C)C)NC2=O)c1 (stereo not drawn)	23.4
CC(=O)c1cc(F)c(N2CCN(C(=O)COc3ccccc3F)CC2)cc1C	5.6
CCCCOc1cccc(C(=O)Nc2ccc(N3CCN(CC)CC3)cc2)c1	4.5
COc1ccc(N=CC2=C(O)c3ccccc3C2=O)cc1	3.4
Cc1ccc2c(c1)c(=O)c1c3n2CCN(C(=O)CCl)C3CC1 (stereo not drawn)	33.8*
COc1ccc(NS(=O)(=O)c2cc(OC)ccc2NC(=O)c2cc(C)oc2C)cc1	-5.5
COCCSc1nnc(NC(=O)C(C)(C)C)s1	-3.3
O=C(CSc1ncn[nH]1)Nc1ccccc1Sc1ccc(Cl)cc1	-1.1
Nc1cc(C2CCCC2)nn1-c1ccccc1	-3.6
S=c1[nH]nc(C2COc3ccccc3O2)o1 (stereo not drawn)	30.6*
O=C(Cn1cnc2cc(Cl)ccc2c1=O)Nc1ccc2c(c1)OCO2	9.6
O=C(Nc1nc(-c2ccccn2)cs1)c1ncc(Cl)c(Cl)c1Cl	22.9
Cc1ccccc1NC(=O)CN1C(=O)S/C(=C\c2cccn2-c2cccc(C(=O)O)c2)C1=O	22.4
